The text below walks through data of the emibetuzumab library of Makowski et al. (2022).

B1: VH:VL chains; a variant is named by its letters at X, in order (parent)
chain 1: QVQLVQSGAEVKKPGASVKVSCKASGYTFTDYXMHWVRQAPGQGLEWMGXVNPNXXXTTYNQKFEGRVTMTTDTSTSTAYMELRSLRSDDTAVYYCARXNXLDXWGQGTTVTVSS
chain 2: DIQMTQSPSSLSASVGDRVTITCSVSSSVSSIYLHWYQQKPGKAPKLLIYSTSNLASGVPSRFSGSGSGTDFTLTISSLQPEDFATYYCQVYSGYPLTFGGGTKVEIK

This is one part of the list. The true hit rate is not given.

In this assay the parent is B1. As to the kind of experiment: yeast display scFab, FACS + sequencing. To be noted: with MET. A digest of the protocol:
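Heavy-chain CDR mutant scFab yeast surface library, enriched by two magnetic rounds on HGFR-Fc-coated Protein A beads and then by FACS. Cells were labelled with 1 nM HGFR-Fc in PBSB with 1% milk and anti-Myc for 3 h at room temperature, and the top 50% antigen-positive cells were gated. Round-3 sorted and input populations were deep sequenced in two replicates. Antigen binding call: positive if a sequence occurred in both antigen-positive samples, negative if it occurred only in input.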
Turning to SEARSDAS, the antigen binding call is on record as “no binding”.
In the case of DKEGGDVD, the antigen binding call was “no binding”.
With DATGGDGS the entry was “no binding”.
Turning to SKGRSDAV, the antigen binding call is on record as “no binding”.
With SETGNVWF, the antigen binding call was “no binding”.
For the variant YATRGAAA, the antigen binding call is on record as “no binding”.
Turning to VRTRGYLA, the antigen binding call is “no binding”.
The value for YRTRGALA was “binds”; that for YRTRGAWA was “binds”.
The value for YRTRGAAA was “binds”.
With VTGTGAVY the entry was “no binding”; with VGRGNSGD, “no binding”.
With DGRGNSGD, the antigen binding call was “no binding”.
The value for YEGTGSGD was “no binding”; that for YKRGGSGD was “binds”; that for YKRRNSGD was “no binding”.
As to YKRGSSGD, the antigen binding call is on record as “binds”.
The value for YGRGNSGD was “binds”.
In the case of STGGGDGV, the antigen binding call is listed as “no binding”.
The value for STAGSASD was “no binding”; that for DARGGSLS was “no binding”.
With YRRGSALS the entry was “binds”.
With YEGTGSLS the entry was “no binding”; with YRRGGSLS, “binds”.
On to YRRGSSLS, for which the antigen binding call is recorded as “binds”.
With VKGASDGA the entry was “no binding”; with VKRGSSGA, “binds”; with YKEKGDGA, “no binding”.
With YKRGSDGA the entry was “binds”; with VTRGDSGA, “no binding”; with YKRGSSGA, “binds”.
As for YKRGSFGA, the antigen binding call is listed as “no binding”.
Take VTRGASGA: the antigen binding call is “no binding”.
Take DAGGGSSD: the antigen binding call is listed as “no binding”.
With SETTDAGV the entry was “no binding”; with STKRSFWA, “no binding”.
With YRGTGSVD the entry was “binds”; with YRGESAVD, “binds”; with VTGTGSVD, “no binding”.
The value for DTGTGSVD was “no binding”; that for YKGKDSVD was “no binding”; that for YRGKDSVD was “binds”.
In the case of YRGEASVD, the antigen binding call was “binds”.
As for DAEKDSGA, the antigen binding call is reported as “no binding”.
Consider VTKESAAV, for which the antigen binding call was “no binding”.
The value for YRTKAAVD was “binds”.
With DEGGTSVD the entry was “no binding”; with YRGKASVD, “binds”; with YRGKSSVD, “binds”.
In the case of YGGKNSVD, the antigen binding call is given as “no binding”.
The value for YRGGTSVD was “binds”; that for VTGTSDVA was “no binding”; that for VTGGDDWF was “no binding”.
With DREGDYLY the entry was “no binding”; with YTGGDSVD, “binds”; with VTGGDSVD, “no binding”.
The value for YRGKAAVD was “binds”; that for YTGGDSVA was “no binding”.
Turning to YAGAAAVD, the antigen binding call was “no binding”.
With DAGTDAGD the entry was “no binding”; with DRAGDSSA, “no binding”.
The value for YRTGDSSA was “binds”.
The value for DRAGDDLA was “no binding”; that for YRTGDSAA was “binds”; that for YRAGDSSA was “binds”.
With SAAGGAAD chain 1 L45S, the antigen binding call is reported as “no binding”.
With DTREGDVY the entry was “no binding”; with VKERGDGV, “no binding”.
Consider FARENFLA chain 1 V51A, for which the antigen binding call is listed as “no binding”.
The value for VAKADDWF was “no binding”.
The value for YRTRSAGD was “binds”; that for YAGRAAWD was “no binding”.
Turning to YRTRSAWD, the antigen binding call is given as “binds”.
Turning to YRGRSAWD, the antigen binding call is listed as “binds”.
With YRTRAAWD the entry was “binds”; with YGTRSAAD, “no binding”; with SEEEGDWV, “no binding”.
With AKEADDVA the entry was “no binding”.
With YTGTSDLV the entry was “no binding”; with VTTKSDSV, “no binding”; with VTTRADVA, “no binding”.
Regarding VRRRGAGD, the antigen binding call is “binds”.
The value for VEEEGAGD was “no binding”; that for VEKEGAGD was “no binding”; that for FRRRGSGD was “binds”.
As for VRRRGSGD, the antigen binding call was “binds”.
With VGGGGDGS, the antigen binding call is on record as “no binding”.
As to DTTGGDGV, the antigen binding call is reported as “no binding”.
The value for SEKKSAGA was “no binding”; that for YEGGGDWF was “no binding”; that for YRGKGAAF was “binds”.
With YRGGGAAF the entry was “binds”; with YRAGGAAF, “binds”; with YGARGAAF, “no binding”.
The value for VKGKGAAF was “no binding”; that for YRGGDAAF was “binds”.
As to FAGGGDAV, the antigen binding call was “no binding”.
With VRAGGDAA the entry was “binds”.
With VRERGDAA the entry was “no binding”; with VRTKADAV, “no binding”; with VRAGDDAV, “no binding”.
The value for VRGGGDAA was “no binding”; that for VRAGGDAV was “binds”.
Take YRRGDAAF: the antigen binding call is recorded as “binds”.
With YRKGGAWF the entry was “binds”; with YRRESAGF, “binds”; with DRRGDDVF, “no binding”.
With YRRGGAGF the entry was “binds”; with VAEKDDGS, “no binding”; with SGGTGDVF, “no binding”.
With FTGEADAS the entry was “no binding”; with AARADSWV, “no binding”.
On to YRRGDAGF, for which the antigen binding call was “binds”.
The value for YRKGGAGF was “binds”; that for ARRGGSGF was “no binding”.
The value for YRRGSSGF was “binds”; that for YRRGSAGF was “binds”; that for YAGGDDGA was “no binding”.
The value for SETTDSSA was “no binding”.
In the case of DAGGGYGV, the antigen binding call is on record as “no binding”.
With AGERNVAS the entry was “no binding”; with YRRGGALV, “binds”; with YRRKGALV, “binds”.
With YRRKGASV the entry was “binds”.
For ATKAASWV, the antigen binding call is “no binding”.
The value for FRGGGSGS was “binds”.
The value for FRGGDYGS was “no binding”; that for FRGGSSGS was “binds”.
With ATTGGDWD the entry was “no binding”; with YRKRGAAA, “binds”.
With YRKRGAGA, the antigen binding call is “binds”.
The value for VTGEDAGS was “no binding”.
Turning to YKTGGASS, the antigen binding call is “binds”.
The value for YAGRGSAS was “no binding”; that for YKGRGAAS was “binds”; that for YAGRGDAS was “no binding”.
With YRERSDVS the entry was “no binding”; with YRGGGDVS, “binds”; with YTGTSDVS, “no binding”.
With YRGKGALS the entry was “binds”; with YTGTSDVY, “no binding”.
With FTRGADAV, the antigen binding call is “no binding”.
With DAGGDDVY the entry was “no binding”; with YKGRGASS, “binds”.
The value for YAGRGDVS was “no binding”.
The value for VRGRGALS was “binds”.
On to YKGRGALS, for which the antigen binding call is reported as “binds”.
As to YKTRGAVS, the antigen binding call is “no binding”.
For the variant YKGEGFSS, the antigen binding call is reported as “no binding”.
With YKGRGAVS the entry was “binds”; with VETEGAVY, “no binding”; with DKEGGDGV, “no binding”.
The value for AATTDSGV was “no binding”; that for VREGDDAV was “no binding”; that for DRGGGDAS was “no binding”.
With DRAGDDGS the entry was “no binding”; with YRGKSDGS, “no binding”; with YRGGGALS, “binds”.
YRGRGALS: the antigen binding call is “binds”.
With YRGGSDGS the entry was “binds”; with SEARSDVV, “no binding”; with SKERGDVV, “no binding”.
Regarding YRERGAVV, the antigen binding call was “binds”.
The value for YKERGDVV was “binds”; that for YKGEGDVV was “no binding”; that for DREEGAVV was “no binding”.
With FRERGAVV the entry was “binds”.
FRTRGAVV: the antigen binding call is on record as “binds”.
With SRTRGFVV the entry was “no binding”; with VAETAAAA, “no binding”.
With AEARAAGS chain 1 V37I the entry was “no binding”; with VARAADAD, “no binding”.
The value for ATGEGDWS was “no binding”.
For VGATSFSA, the antigen binding call is on record as “no binding”.
Turning to YKGGSSGV, the antigen binding call is reported as “binds”.
The value for YEKGGDGV was “no binding”; that for YKAGGSGV was “binds”.
With YKERASGV the entry was “no binding”; with YKGAASGV, “no binding”; with YKGGSFGV, “no binding”.
For the variant YKKGGSGV, the antigen binding call was “binds”.
The value for FTGTSAAF was “no binding”.
Consider VTEGDDVF, for which the antigen binding call was “no binding”.
With YRKGSAWD the entry was “binds”; with YRKGSSWD, “binds”.
With DGKEGYWA the entry was “no binding”; with DAEGDDGA, “no binding”; with FRGAGSVA, “binds”.
The value for FRGAGSVD was “binds”; that for YRGAGSLD was “binds”; that for YRGAGSVD was “binds”.
Consider YRGAGFVD, for which the antigen binding call is listed as “no binding”.
The value for SKTKSDVA was “no binding”; that for SKERGDWV was “no binding”; that for VERKGYLA was “no binding”.
With VETGNSSA the entry was “no binding”; with AGGGNAGD, “no binding”.
With VRGRSDVF the entry was “no binding”; with VRGRSSLF, “binds”.
For VRRGSSAD, the antigen binding call is “binds”.
The value for VREAADSF was “no binding”; that for VRRGSSAF was “binds”; that for VGGTSSAD was “no binding”.
For the variant VRRGSSLF, the antigen binding call is reported as “binds”.
With VRGGDDVF the entry was “no binding”.
For DAKENAVY, the antigen binding call is on record as “no binding”.
With YTGGDDVY the entry was “no binding”.
Turning to VAEATDLY, the antigen binding call is “no binding”.
The value for DAGGASLD was “no binding”.
The value for STATADVA was “no binding”; that for SAGEGDWV was “no binding”.
